SENP6 block = blocks the human protease SENP6. Q9GZR1. Recombinant SENP6 catalytic domain, aminoluciferin luminescence. inhibition, % at 10 µM. 330,000 compounds, 1.8% hits;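 active = inhibition above about 50% at the single tested dose, limit read from the data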;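 note: plate controls were DMSO wells with enzyme for no effect and DMSO wells lacking enzyme for full effect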
SENP8 block-1 = inhibitors of human SENP8 protease. Q96LD8. 330,000 compounds, 1.2% hits. purified SENP8, Z-RLRGG-aminoluciferin cleavage, luminescence. AID 2540. inhibition, % at 10 µM; in the data active = inhibition above about 50%
EBI2 block = blocks human EBI2 receptor beta-arrestin signaling; 360,000 compounds, 0.81% hits; inhibition, % at 5 µM; P32249; EBI2 beta-arrestin recruitment, luminescence, 7a,25-OHC stimulated; in the data active = inhibition above about 38%;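 note: enzyme fragment complementation signal reports receptor beta-arrestin coupling in cells; 0% = agonist plus DMSO wells and 100% = wells without agonist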
AHR activator = activators of human aryl hydrocarbon receptor. P35869. AHR-responsive luciferase reporter cells, luminescence. activation, % at 5 µM. 320,000 compounds, 2.5% hits. AID 2796; in the data active = activation above about 47%;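 note: 0% = vehicle wells and 100% = reference agonist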
Target sequence (P35869 whole entry, looked up): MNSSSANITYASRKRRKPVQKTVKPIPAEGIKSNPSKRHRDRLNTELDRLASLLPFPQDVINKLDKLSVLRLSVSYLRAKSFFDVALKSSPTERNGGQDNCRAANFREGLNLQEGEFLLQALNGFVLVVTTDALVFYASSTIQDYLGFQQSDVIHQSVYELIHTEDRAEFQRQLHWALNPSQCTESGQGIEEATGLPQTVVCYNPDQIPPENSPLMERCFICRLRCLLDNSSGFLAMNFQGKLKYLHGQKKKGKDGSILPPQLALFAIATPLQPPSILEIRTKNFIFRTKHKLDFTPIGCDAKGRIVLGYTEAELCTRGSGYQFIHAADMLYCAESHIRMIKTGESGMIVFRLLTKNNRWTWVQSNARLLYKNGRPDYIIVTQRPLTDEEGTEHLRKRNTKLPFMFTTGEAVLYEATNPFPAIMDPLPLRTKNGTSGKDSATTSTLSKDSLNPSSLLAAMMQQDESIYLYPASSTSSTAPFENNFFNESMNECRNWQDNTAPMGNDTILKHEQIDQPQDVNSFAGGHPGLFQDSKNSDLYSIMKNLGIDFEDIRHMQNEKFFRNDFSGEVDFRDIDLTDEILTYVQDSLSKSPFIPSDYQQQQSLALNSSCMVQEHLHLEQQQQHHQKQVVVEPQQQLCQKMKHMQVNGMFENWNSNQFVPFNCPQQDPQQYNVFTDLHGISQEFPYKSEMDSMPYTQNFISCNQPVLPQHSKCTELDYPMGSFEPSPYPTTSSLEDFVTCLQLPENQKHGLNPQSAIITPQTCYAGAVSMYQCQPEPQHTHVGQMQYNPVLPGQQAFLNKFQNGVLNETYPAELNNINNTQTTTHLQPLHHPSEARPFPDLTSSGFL
SENP8 block-2 = SENP8 (human) protease inhibition; recombinant SENP8, Nedd8 substrate fluorescence; inhibition, % at 20 µM; Q96LD8; 360,000 compounds, 0.64% hits; in the data active = inhibition mostly above about 40%, no sharp cut-off; inactive = mostly below about 27%
SENP7 block = blocks the human protease SENP7 | AID 434973 | 330,000 compounds, 1.5% hits | inhibition, % at 5 µM | Q9BQF6 | recombinant SENP7, Z-RLRGG-aminoluciferin luminescence, 40 min;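 active = inhibition above about 50% at the single test dose, limit read from the data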;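 note: plate controls were DMSO with enzyme for no effect and no enzyme buffer wells for full effect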
SENP8 conf = human SENP8 inhibition, confirmed. 6,200 compounds, 40% hits. Recombinant SENP8, Z-RLRGG-aminoluciferin luminescence, 60 min. AID 488912. inhibition, % at 12.5 µM. shares compounds with SENP7 block;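 active = mean inhibition across replicates above about 50%, limit read from the data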
SENP6 conf = human SENP6 inhibition, confirmed; shares compounds with SENP7 block; recombinant SENP6, Z-RLRGG-aminoluciferin luminescence; inhibition, % at 12.5 µM; 6,200 compounds, 58% hits; AID 488915
SENP7 conf = human SENP7 inhibition, confirmed | shares compounds with SENP7 block | recombinant SENP7, Z-RLRGG-aminoluciferin luminescence, 40 min | inhibition, % at 12.5 µM | 6,200 compounds, 69% hits
Casp3 SENP sel = selectivity test for SENP inhibitors: human caspase-3 inhibition; shares compounds with SENP7 block; purified caspase-3, Z-DEVD-aminoluciferin luminescence, 60 min; inhibition, % at 12.5 µM; 6,200 compounds, 60% hits; AID 488918;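 active = mean inhibition above about 50%, limit read from the data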;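 note: plate controls were enzyme with DMSO for no effect and wells without caspase-3 for full effect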
SENP luc ctr = luminescence interference (SENP counter-screen); shares compounds with SENP7 block; Pre-incubated SENP8/Z-RLRGG-aminoluciferin, luciferase luminescence interference; inhibition, % at 12.5 µM; 6,200 compounds, 39% hits;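 active = mean inhibition above about 50% when retested at one dose, limit read from the data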;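 note: plate controls were DMSO wells with completed reaction for no effect and substrate without enzyme for full effect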
Numbers without * were called inactive; . = not tested or not shown. In the library only some 5% were active in any assay of this set; here they are far more common.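 Rule for the calls, unless noted: active = mean inhibition above about 50% in the one-dose retest (limit read from the data); inactive = the rest.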

SMILES | SENP6 block | SENP8 block-1 | EBI2 block | AHR activator | SENP8 block-2 | SENP7 block | SENP8 conf | SENP6 conf | SENP7 conf | Casp3 SENP sel | SENP luc ctr
C/C(=C\C(=O)c1ccc(C)cc1)Nc1cccc(O)c1 | 84* | 76* | 0 | 5 | 16 | -21 | 82* | 87* | 98* | 70* | 88*
COCCNC(=O)C1(C)CCCN(Cc2cc(-c3ccccc3)nn2C)C1 (configuration not stated) | . | . | -5 | . | 16 | . | . | . | . | . | .
Nc1ccccc1C(=O)N1CCc2ccccc21 | 55* | 14 | 5 | 19 | -42 | -16 | 42 | 36 | 25 | 43 | 55*
COc1ccc(Cl)cc1N(CC(=O)NCC(C)C)S(=O)(=O)c1ccc(C)c([N+](=O)[O-])c1 | -3 | -1 | -6 | -3 | 14 | -1 | . | . | . | . | .
N#Cc1c(C(F)(F)F)cc(=O)n2c1[nH]c1ccccc12 | 83* | 71* | -3 | . | -288 | 2 | 3 | 75* | 91* | 79* | 76*
CC(O)(c1cccnc1)c1nc(-c2ccc3ccccc3c2)cs1 (configuration not stated) | . | . | 24 | . | 5 | . | . | . | . | . | .
CCOCCCNC(=O)c1cn(C)c2ccc(S(=O)(=O)N3CCCC3)cc2c1=O | 7 | -5 | 2 | 1 | 6 | 2 | . | . | . | . | .
CN(C(=O)c1ccccc1)c1nc2ccccc2s1 | 71* | 44 | 0 | -2 | 16 | 47 | 28 | 51* | 71* | 45 | 43
Cn1c(=O)c2cc(NCc3ccccc3)nnc2n(C)c1=O | 81* | 80* | 5 | 21 | -83 | 5 | -3 | -2 | -5 | -4 | -8
O=C(CCc1nc2ccccc2s1)NC1CCOC1=O (configuration not stated) | 61* | 2 | -9 | 3 | 12 | 1 | 9 | 6 | -8 | 2 | 0
Oc1cc(Nc2ccccc2)cc2cccnc12 | 23 | -3 | -29 | 4 | -22 | -4 | . | . | . | . | .
O=C1NC2=C(C(=O)CCC2)C(c2ccc3ncccc3c2)N1 (configuration not stated) | -2 | 2 | -2 | 0 | 13 | 72* | 0 | 5 | 6 | 0 | 0
O=C(O)c1ccc(/C=N/Nc2ccc(S(=O)(=O)N3CCCC3)cc2[N+](=O)[O-])cc1 | -6 | -1 | 5 | 3 | 31 | 6 | . | . | . | . | .
Cc1csc(=Nc2ccccc2)n1C | -9 | -14 | -13 | -8 | 13 | -7 | . | . | . | . | .
Cc1ccc(-c2cnn(-c3ccccc3)c2N)cc1 | 91* | 89* | 1 | 3 | 12 | 95* | 93* | 94* | 101* | 95* | 62*
Cc1ccc(-c2cc(C(=O)Nc3cccnc3)[nH]n2)c(O)c1C | 98* | 93* | -7 | 7 | 24 | 95* | 96* | 97* | 101* | 90* | 96*
NC(=O)c1ccc(-c2noc(-c3ccccc3F)n2)cc1 | 74* | 66* | -5 | -14 | 16 | 77* | 36 | 63* | 77* | 69* | 20
O=C(Nc1cccc(S(=O)(=O)N2CCCCC2)c1)c1cc(=O)[nH]c2ccccc12 | -15 | -19 | -5 | 6 | -154 | -1 | . | . | . | . | .
COc1ncnc2sc(-c3ccccc3)cc12 | 93* | 97* | 9 | 6 | 3 | 99* | 96* | 95* | 100* | 95* | 92*
CCOC(=O)C1CCN(C(=O)/C=C/c2ccccc2OC)CC1 | 8 | -2 | 22 | 1 | -36 | 0 | . | . | . | . | .
O=c1[nH]nc(-c2ccccc2)cc1-c1ccccc1 | -9 | 1 | 10 | 1 | -130 | -1 | . | . | . | . | .
CC(=O)Oc1cccc(/C=C2\Sc3ccccc3C2=O)c1 | 91* | 89* | -1 | 13 | -6 | 83* | 75* | 94* | 68* | 41 | 23
CCN(CC)c1ccc(NC(=O)COC(=O)c2cccs2)cc1 | 53* | 23 | 19 | 10 | 6 | 56* | 29 | 26 | 62* | 47 | 3
CSCC[C@H](NC(=O)N1CCn2c1nc1ccccc12)C(=O)NCc1ccco1 | -8 | -1 | 3 | 6 | 2 | -1 | . | . | . | . | .
CCOC(=O)C1CCC(CNCc2ccc(Cl)cc2)CC1 (configuration not stated) | -1 | 1 | 9 | -4 | -2 | -2 | . | . | . | . | .
SMILES | SENP6 block | SENP8 block-1 | EBI2 block | AHR activator | SENP8 block-2 | SENP7 block | SENP8 conf | SENP6 conf | SENP7 conf | Casp3 SENP sel | SENP luc ctr
O=C(/C=C/c1ccccc1Cl)Nc1cccc(O)c1 | 98* | 94* | 14 | -2 | 13 | 96* | 96* | 97* | 102* | 91* | 96*
Cc1cc(C)n(-c2cc(N3CCN(S(=O)(=O)c4ccc5ccccc5c4)CC3)ccc2[N+](=O)[O-])n1 | -1 | -1 | 18 | -2 | 30 | 2 | . | . | . | . | .
Cc1cccc(Nc2nc(-c3ccc(O)c(O)c3)cs2)n1 | 65* | 38 | 5 | 2 | 13 | -14 | 47 | 49 | 71* | 13 | 67*
CC(=O)c1ccc(NC(=O)COC(=O)c2ccccc2N=Nc2ccc(N(C)C)cc2)cc1 | 1 | 6 | 25 | 2 | 28 | 9 | . | . | . | . | .
Cc1ccc(/C=C2\SC(=S)N(CCCC(=O)Nc3cccnc3)C2=O)cc1 | 58* | 52* | 22 | -20 | 18 | 61* | 0 | 1 | 2 | 11 | 15
O=C(COC(=O)c1ccc([N+](=O)[O-])s1)Nc1ncc(C(F)(F)F)cc1Cl | 71* | -7 | -14 | 5 | 10 | 10 | 31 | 84* | 36 | 1 | -3
Nc1ccc2nc(COc3ccccc3)[nH]c2c1 | -6 | -2 | 8 | 5 | 6 | 8 | . | . | . | . | .
C(=N\Nc1nncc2ccccc12)/c1ccccc1 | 33 | 24 | -3 | 23 | -28 | 30 | . | . | . | . | .
COc1ccc(/C=C2/SC(=S)N(CCC(=O)O)C2=O)cc1 | 98* | 98* | -1 | -16 | 13 | 85* | 98* | 100* | 104* | 65* | 81*
O=c1/c(=C/c2ccc(O)cc2)sc2n1CCCN=2 | 86* | 80* | -10 | -8 | 15 | 64* | 86* | 84* | 96* | 88* | 84*
Cc1nc2ccc(C(=O)OCc3ccccc3Br)cc2nc1C | 67* | 47 | 10 | 5 | 10 | 56* | 15 | 12 | 44 | 13 | -4
CCCC(=O)Nc1nc2ccc(S(N)(=O)=O)cc2s1 | -8 | 1 | -2 | -1 | 11 | 7 | . | . | . | . | .
CCCCNC(=O)C1c2ccccc2OCC(=O)N1CCc1ccc(OC)c(OC)c1 (configuration not stated) | . | . | -6 | . | 10 | . | . | . | . | . | .

Bioassay records from PubChem BioAssay.
